Source: PubChem (National Center for Advancing Translational Sciences (NCATS))
Only some compounds are listed: those with a hit (about 10% of all), similar ones and a draw of the others.
NS1 function inh – blocks influenza NS1 protein function; Potency, µM (doses to about 46.1 µM), inactives show top-dose activity, positive = more growth; AID 2326; 270,000 tested, 0.4% active; note: actives are rising curves; nearly all actives have a fitted effect of over 50% in size
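S. cerevisiae expressing influenza A NS1, grown in glucose, washed, then diluted 1:100 into pH 6.0 -URA galactose medium with 23 nl compound. Growth recovery read as OD600; NS1-free strain serves as control.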
Pf growth 96h – inhibits malaria parasite growth, 96 h | P. falciparum luciferase reporter growth, 96 h | Potency, µM (top dose mostly 28.7 µM), for the others: top-dose activity change, negative = inhibition, most hits filed as inhibitors | 320,000 tested, 6.9% active; active = well fitted inhibition curve with a large enough effect; inconclusive = small, poorly fitted or top-dose-only effect, or another doubt; inactive = no such curve, though single readings can be large or run the other way; note: % is set by controls: 0 for no effect and ±100 for the full control effect
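Parasite growth measured via integrated firefly luciferase reporter in P. falciparum. Infected erythrocytes at 2% hematocrit, 0.05% parasitemia final were treated 96 hours at 37 C under 5% CO2, and luminescence was read.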
Pf growth 48h – P. falciparum growth inhibition at 48 hours (one generation). P. falciparum luciferase growth in erythrocytes, 48 h. AID 504832. 310,000 tested, 5.9% active. Potency, µM (titrated, usually from 28.7 µM), for inactives: at the top dose activity change, negative = inhibition, hits mostly inhibitors; active = well fitted inhibition curve with a large enough effect; inconclusive = small, poorly fitted or top-dose-only effect, or another doubt; inactive = no such curve, though single readings can be large or run the other way; note: % is set by controls: 0 for no effect and ±100 for the full control effect
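Luminescence readout; reporter = integrated firefly luciferase in P. falciparum. RBC culture at 2% hematocrit, 0.1% parasitemia final, 37 C/5% CO2; decreased signal taken as growth inhibition.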
SARS PLpro yeast – inhibitors of SARS-CoV papain-like protease in yeast. Potency, µM (top dose mostly 32.9 µM), for inactives: at the top dose activity, positive = growth rescue, usual class: activators. AID 485353. 330,000 tested, 0.19% active. S. cerevisiae expressing SARS-CoV PLpro, growth rescue; note: 0% is about no effect; nearly all actives have a fitted effect of over 55% in size
Active calls of the source: *; ? = inconclusive; nt = no result shown; [ ] = remark or other dose. Unless noted, calls come from the whole dose curve. Potency is the fitted concentration of half-maximal effect.

SMILES | NS1 function inh | Pf growth 96h | Pf growth 48h | SARS PLpro yeast
CCOc1ccc(-c2c(C(=O)N/N=C/c3ccsc3)nnn2-c2nonc2N)cc1 | 8% | 2% | 15% | -4%
Cc1ccc(N(C(=O)c2snc(C(N)=O)c2N)C(C(=O)NC2CCCC2)c2ccc(C)o2)cc1 (stereo unspecified) | -1% | ? | 10µM* | 1%
CC12CCC(=O)N1C(C(=O)Nc1cc(C(F)(F)F)ccc1N1CCOCC1)CS2 (stereo unspecified) | nt | ? | ? | 0%
O=c1c2c3c(sc2nc(NCCO)n1-c1ccccc1)CCCC3 | 0% | 10% | 4% | 4%
COc1cc(C2c3c(oc4ccccc4c3=O)C(=O)N2c2ccc(C)cn2)ccc1O (stereo unspecified) | -45% | 15µM* | 9% | 15%
Cc1ccc(-c2noc(Cn3cc(S(=O)(=O)N4CCCC4)ccc3=O)n2)cc1 | nt | 30% | -17% | -31%
O=C(Nc1ccc2nc(N3CCOCC3)sc2c1)c1ccc(F)cc1 | nt | ? | -28% | 1%
Cc1ccc2nc(-c3ccccc3)cc(C(=O)N3CCc4ccccc4C3)c2c1 | 0% | 12µM* | 9.3µM* | -10%
NC1=C(c2ccccc2)C(=O)NC1=O | 0% | 11% | 12% | 3%
CCCn1c(N)c(C(=O)CSc2n[nH]c(-c3ccc(C)cc3)n2)c(=O)[nH]c1=O | nt | -10% | ? | 4%
COC(=O)CCSCC(=O)Nc1ccc(C)c(S(=O)(=O)N2CCCCC2)c1 | -10% | 4% | -26% | -2%
COC(=O)c1cc2occc2n1Cc1nc(-c2ccccc2Cl)oc1C | 6% | 12µM* | -19% | -4%
NC(=O)c1ccc(N2CCN(c3ccc(O)cc3)CC2)c([N+](=O)[O-])c1 | 3% | 1.7µM* | ? | -1%
CC(NC(=O)C(C)(C)C)C(c1cccs1)N1CCOCC1 (stereo unspecified) | -4% | -25% | 18% | 1%
Cc1ccc(C(=O)N(C)CC(=O)Nc2ccc(Cl)c(C(F)(F)F)c2)cc1S(=O)(=O)N1CCCCC1 | nt | ? | 9.3µM* | 0%
C[C@@H](O)CN(CCN(C[C@@H](C)O)C[C@@H](C)O)C[C@@H](C)O.O=[N+]([O-])O.[Cu] | -3% | nt | nt | nt
CN(Cc1cnccn1)Cc1ccccc1OCC(O)CN1CCc2ccccc2C1 (stereo unspecified) | 2% | 14% | 12µM* | 0%
CSc1ccc(CN2CCC(n3nccc3NC(=O)CCCc3ccccc3)CC2)cc1 | 7% | ? | -12% | 4%
CN(C1CCCCC1)S(=O)(=O)c1cc2c(cc1Cl)NC(=O)CO2 | 0% | ? | 9% | -6%
C[C@H](CO)N1C[C@H](C)[C@@H](CN(C)S(=O)(=O)c2cccs2)Oc2c(NC(=O)NC3CCCCC3)cccc2C1=O | nt | nt | nt | 25%
CCCCc1ccc(S(=O)(=O)Nc2nnc(C)s2)cc1 | -86% | ? | -4% | -23%
CC(NCc1ccc(Cl)cc1Cl)C(O)c1ccccc1 (stereo unspecified) | -9% | 1.5µM* | 1µM* | 3%
CCCCN(C(=O)C1CCCC1)c1c(N)n(CC(C)C)c(=O)[nH]c1=O | nt | 13% | 26% | 4%
N#Cc1cccc(NC(=O)CNc2cccc(S(=O)(=O)N3CCCCC3)c2)c1 | nt | ? | 15µM* | 8%
CC[C@@]12C(=O)N(c3cccc(Br)c3)C(=O)N1[C@H](c1ccc(Cl)cc1)[C@@H]1C(=O)N(C3CCCCC3)C(=O)[C@@H]12 | 25% | 8.3µM* | ? | 12%
SMILES | NS1 function inh | Pf growth 96h | Pf growth 48h | SARS PLpro yeast
CCN(CC)C(=O)CSc1nc2c(sc(=S)n2-c2ccccc2)c(=O)n1-c1ccc(OC)c(OC)c1 | 8% | 8% | 4.7µM* | 2%
CCN(CC(O)COCc1ccc(Cl)cc1)C1CCCCC1 (stereo unspecified) | -2% | ? | 10µM* | 0%
COCCNC(=O)C(c1ccc(C)o1)N(C(=O)c1snc(C(N)=O)c1N)c1ccc(C)cc1 (stereo unspecified) | -33% | nt | ? | 0%
COC(=O)c1ccc(N2CCOCC2)c(F)c1 | 5% | 94% | nt | 3%
CC(C)(C)c1nc(CN2CCCCC2)cc(CN2CCCCC2)c1O | -6% | ? | 9.3µM* | 1%
COc1ccc(C(c2c(NC(=O)c3ccco3)sc(C)c2C)N2CCOCC2)cc1OC (stereo unspecified) | nt | 4.7µM* | 2.6µM* | -3%
CC1CCC(NCC(O)c2ccccc2)CC1 (stereo unspecified) | -2% | 6.6µM* | nt | 1%
O=C1CCCC2=C1C(c1ccncc1)Nc1ccccc1N2 (stereo unspecified) | -5% | 10µM* | nt | -5%
CC1CCC2(CC1)NC(=O)N(CC(=O)NCc1ccc(F)cc1)C2=O (stereo unspecified) | nt | ? | -15% | 6%
COC(=O)CNC(c1ccccc1)c1cc(Br)ccc1NS(=O)(=O)c1ccc(C)cc1 (stereo unspecified) | ? | 42% | 12µM* | -26%
CC(C)c1ccc(N2C(=O)CC(Sc3ncccn3)C2=O)cc1 (stereo unspecified) | -2% | 2.1µM* | 3% | -10%
NC(N)=NCCCCN=C(N)N | -7% | nt | nt | nt
COc1cc(-c2noc(C)c2-c2ccc(N(C)C)nc2)cc(OC)c1OC | -13% | ? | ? | -6%
CCOC(=O)N1CCN(C(=O)CSc2nnc3[nH]c(=O)c(C)c(C)n23)CC1 | nt | ? | 9.3µM* | nt
CCN(CC)c1ccc(/C=C/c2cccc[n+]2C)c(OC)c1 | -36% | 50% | 0.37µM* | -9%
COC(=O)CCC(=O)OC1(C)C(=O)C2=CN(CC3CC3)C(c3ccc(OC)cc3)=CC2=C(Br)C1=O (stereo unspecified) | ? | ? | 13µM* | 3%
COC(=O)C1=C(c2ccc(F)cc2OCc2ccccc2)C[C@@H]2CC[C@H]1N2C(=O)NCc1cccc(F)c1 | nt | ? | 2.3µM* | 7%
CCOC(=O)c1cc(CC)sc1NC(=O)Cc1ccsc1 | -52% | 3.3µM* | 22% | -1%
COC(=O)C1=C(c2ccc(Cl)c(C(F)(F)F)c2)C[C@@H]2CC[C@H]1N2C(=O)NCC1CC1 | nt | 6.6µM* | 12µM* | 2%
CC(C)COc1ccc(C(=O)Nc2ccccc2[N+](=O)[O-])cc1 | -9% | 10µM* | 120% | -25%
CCN(C(=O)CSc1nnc(Cn2nnc3ccccc32)o1)c1nc(C)cs1 | 7% | 9.3µM* | -2% | 0%
CCN(CC(=O)Nc1ccc(NC(C)=O)cc1)C(=O)C1(c2ccccc2)CC1 | nt | -14% | -22% | -2%
COc1ccc(/C=C(/NC(=O)c2ccc(C)cc2)C(=O)N2CCCC2)cc1OC | -4% | -21% | 2% | -1%
Clc1ccc(C2[C@H]3CN(Cc4cccnc4)[C@H](c4ccccc4)C34CC2(c2ccccc2)C4)cn1 (stereo partly specified) | 4% | 8.3µM* | 10µM* | -13%
COc1ccc(OC)c(Nc2nc(NCCCN(C)C)nc(N)c2[N+](=O)[O-])c1 | 2% | 12µM* | 13µM* | 1%
O=S(=O)(c1ccccc1)N1CCN(S(=O)(=O)c2ccc(F)cc2)CC1 | 0% | 10µM* | 35% | 5%
O=C1NCCN1CCN1C(=O)c2ccccc2NC1c1ccccc1 (stereo unspecified) | 4% | 0% | -1% | 0%
O=c1oc2ccccc2c2c1C1O[C@](c3ccsc3)(Cc3ccccc31)O2 | 13% | ? | 1.7µM* | 1%[6.58 µM]
COc1ccc(-c2[nH]c(-c3ccccc3)nc2SCC(=O)NCc2ccco2)cc1OC | -2% | 1µM* | nt | 0%
S=C(N/N=C/c1ccccc1Cl)Nc1cccc(Cl)c1Cl | -3% | -18% | -13% | 6%
